High-throughput results: PubChem, NMMLSC
FPRL1 ligand: human FPRL1 ligands by binding competition, primary screen, cell-based, FPR counter-screen, flow cytometry. N-formyl peptide receptor 2 (Homo sapiens), P25090. inhibition, % (concentration not given with the values). FPRL1-expressing cells, fluorescent ligand binding inhibition. AID 441, 2006. 24,000 compounds, 0.3% hits;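 also: 0% = buffer alone and 100% = receptor blocker peptide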
Autofluor Jurkat: compound autofluorescence on Jurkat cells, primary screen, artefact control for VLA-4 allosteric ligand project, cell-based, flow cytometry; 24,000 compounds, 0.61% hits; fluorescence ratio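 (tested at 10 µM compound in the well)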; stronger effect = higher value; 1 = vehicle-only cell background; AID 576, 2007;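 active = fluorescence ratio above 2.44, which is 1 plus 3 SD of all ratios; inconclusive = signal too bright to measure linearly, ratio around 10 or more; inactive = fluorescence ratio below 2.44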;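 also: green fluorescence of cells measured with 488 nm excitation and 530 nm emission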
VLA-4 agonist: enhancers of LDV-FITC binding to VLA-4 integrin, primary screen, Jurkat cells, flow cytometry. activation, % at 10 µM (by protocol). 24,000 tested, under 10 active. AID 528, 2006;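 active = fluorescent ligand binding to cells raised by more than 40% of the manganese-induced maximum; inconclusive = compound's own fluorescence above 85% of the ligand control signal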;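 also: 0% = ligand binding without compound and 100% = manganese-stimulated maximal binding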
FPR binder: human FPR ligands by binding competition, primary screen, cell-based, FPRL1 counter-screen, flow cytometry; FPR-expressing cells, fluorescent ligand binding; inhibition, % (no concentration beside the values); 24,000 compounds, 0.74% hits;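 also: 0% = buffer wells and 100% = receptor blocker peptide wells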
Target sequence (P21462 whole entry, looked up): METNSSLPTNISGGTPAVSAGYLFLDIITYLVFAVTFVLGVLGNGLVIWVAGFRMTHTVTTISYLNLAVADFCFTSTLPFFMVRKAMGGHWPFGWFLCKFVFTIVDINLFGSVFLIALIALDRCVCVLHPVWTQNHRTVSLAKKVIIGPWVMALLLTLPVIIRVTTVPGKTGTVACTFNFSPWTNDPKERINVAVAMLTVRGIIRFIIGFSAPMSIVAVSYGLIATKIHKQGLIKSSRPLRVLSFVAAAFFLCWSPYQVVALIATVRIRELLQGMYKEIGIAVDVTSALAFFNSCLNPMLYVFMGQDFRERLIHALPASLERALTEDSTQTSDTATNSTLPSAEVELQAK
LNCaP diff act: activators of LNCaP prostate cell differentiation, primary screen, flow cytometry side scatter; 4 d; 24,000 compounds, 0.56% hits; side scatter shift, % at 10 µM;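 active = side scatter shift above 30%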;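 also: androgen-responsive LNCaP prostate cancer cells in charcoal-stripped serum medium; percent of cells past a gate set so DMSO wells show 10% shift; higher shift means more granular cells and more differentiation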
VLA-4 antagonist: inhibitors of LDV-FITC binding to Mn2+-activated VLA-4, primary screen, Jurkat cells; LDV-FITC binding with Mn2+, flow cytometry; 100% = Mn2+-driven binding gain fully reversed; inhibition, % at 10 µM (by protocol); 24,000 compounds, 0.2% hits;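 active = inhibition above 50%; inconclusive = compound itself fluorescent, judged against control cell fluorescence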;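 also: 0% = Mn2+ stimulated cells lacking compound and 100% = ligand binding without Mn2+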
The depositor's hits bear a star. Hits are enriched below; roughly 1.9% of the tested compounds scored in any of these assays. Rule as the data show it, unless noted: active = inhibition above about 30%; inconclusive = no clear call, values can overlap the other calls; inactive = below that.

`COc1ccccc1-n1c(SC)nc(O)cc1=O` gave FPRL1 ligand -10, Autofluor Jurkat 0.99, VLA-4 agonist -1, FPR binder 41*, LNCaP diff act 7 and VLA-4 antagonist -15.
Screening COc1ccccc1-n1c(CNC(=O)c2ccco2)nnc1SCC(=O)Nc1cc(C)ccc1C returned FPRL1 ligand -1, Autofluor Jurkat 1, VLA-4 agonist 1, FPR binder -2, LNCaP diff act 7 and VLA-4 antagonist -13.
Screening CCOc1cccc2cc(-c3nnc(NCc4ccco4)s3)c(=O)oc12 returned FPRL1 ligand 4, Autofluor Jurkat 1.6, VLA-4 agonist inconclusive, FPR binder 14, LNCaP diff act 9 and VLA-4 antagonist inconclusive.
Cc1ccc(C2C3=C(CC(C)(C)CC3=O)Nc3[nH]c(=S)[nH]c(=O)c32)cc1 (centres undefined) was read as FPRL1 ligand -3, Autofluor Jurkat 0.94, VLA-4 agonist 7, FPR binder 35*, LNCaP diff act 0 and VLA-4 antagonist -8.
For CCCc1cc(=O)n2[nH]c(C)c(-c3ccccc3)c2n1 the results were FPRL1 ligand 29 and FPR binder 35*.
`Cc1cc(N2CCC(N(C)C3CCCC3)CC2)nc2cc(O)ccc12` gave FPRL1 ligand 4, Autofluor Jurkat 0.87, VLA-4 agonist inconclusive, FPR binder 4, LNCaP diff act 44* and VLA-4 antagonist inconclusive.
`CCOC(=O)C1=C(C)N=c2s/c(=C\c3cccn3C)c(=O)n2C1c1cccc(OC)c1OC` (centres undefined) gave FPRL1 ligand -23, Autofluor Jurkat 7.8*, VLA-4 agonist inconclusive, FPR binder -18, LNCaP diff act 11 and VLA-4 antagonist inconclusive.
For COc1ccc(Nc2nc(N)nc(CN3CCC(Cc4ccccc4)CC3)n2)cc1 the results were FPRL1 ligand 6, Autofluor Jurkat 1, VLA-4 agonist 5, FPR binder -5, LNCaP diff act 49* and VLA-4 antagonist 7.
For COc1ccc(N2CCN(C(=O)CNC(=O)Cn3c(C)cc4ccccc4c3=O)CC2)cc1 the results were FPRL1 ligand 2, Autofluor Jurkat 1, VLA-4 agonist 3, FPR binder 1, LNCaP diff act 1 and VLA-4 antagonist 0.
For COc1ccc2ccccc2c1C1CC(=O)N2CN(C3CCCCC3)CSC2=C1C#N (centres undefined) the results were FPRL1 ligand 2, Autofluor Jurkat 1.2, VLA-4 agonist inconclusive, FPR binder 64*, LNCaP diff act 3 and VLA-4 antagonist inconclusive.
Cc1ccc(/C(O)=C2\C(=O)C(=O)N(CC(C)O)C2c2ccc(N(C)C)cc2)cc1 (centres undefined) was read as FPRL1 ligand 24 and FPR binder 36*.
`COc1ccc(CC(=O)OCC(=O)NC(=O)NC2CCCCC2)cc1` gave FPRL1 ligand 1, Autofluor Jurkat 0.96, VLA-4 agonist 2, FPR binder 5, LNCaP diff act 12 and VLA-4 antagonist 9.
`N=c1n(CCO)c2ccccc2n1CCOc1ccc(Cl)cc1Cl` gave FPRL1 ligand -3, Autofluor Jurkat 1.1, VLA-4 agonist -5, FPR binder 0, LNCaP diff act 39* and VLA-4 antagonist 13.
Screening O=C1C2ON(c3ccc(Cl)cc3)C(c3ccco3)C2C(=O)N1c1ccccc1 (centres undefined) returned FPRL1 ligand -2, Autofluor Jurkat 1.1, VLA-4 agonist 2, FPR binder -1, LNCaP diff act 2 and VLA-4 antagonist -26.
`CCOC(=O)CSc1nnc(CNC(=O)c2cc(OCC)c(OCC)c(OCC)c2)n1C` gave FPRL1 ligand 51*, Autofluor Jurkat 0.92, VLA-4 agonist 11, FPR binder -6, LNCaP diff act 3 and VLA-4 antagonist 16.
`O=C(CCc1nc(-c2ccccc2F)no1)NC1CCN(Cc2ccccc2)CC1` gave FPRL1 ligand -2, Autofluor Jurkat 0.86, VLA-4 agonist 15, FPR binder -1, LNCaP diff act 15 and VLA-4 antagonist -21.
`COc1ccc2c(c1OC)C(=O)OC2Nn1cncn1` (centres undefined) gave FPRL1 ligand 4, Autofluor Jurkat 1, VLA-4 agonist -2, FPR binder 4, LNCaP diff act 13 and VLA-4 antagonist -21.
Screening O=C1NC2=C(C(=O)CCC2)C(c2ccc3ncccc3c2)N1 (centres undefined) returned FPRL1 ligand -8, Autofluor Jurkat 1, VLA-4 agonist 1, FPR binder 7, LNCaP diff act 3 and VLA-4 antagonist 4.
CC(C)OC(=O)c1cc(=O)[nH]c2ccccc12 was read as FPRL1 ligand -1, Autofluor Jurkat 1, VLA-4 agonist 2, FPR binder 4, LNCaP diff act 9 and VLA-4 antagonist 4.
Screening CCOC(=O)C1CCCN(C(=O)c2sc3nc(-c4ccc(OC)cc4)cn3c2C)C1 (centres undefined) returned FPRL1 ligand 4, Autofluor Jurkat 1.4, VLA-4 agonist inconclusive, FPR binder -2, LNCaP diff act 4 and VLA-4 antagonist inconclusive.
`CCOCCCNC(=O)c1cn(C)c(=O)c2cc(OC)c(OC)cc12` gave FPRL1 ligand 2, Autofluor Jurkat 1.1, VLA-4 agonist inconclusive, FPR binder 2, LNCaP diff act 9 and VLA-4 antagonist inconclusive.
CCOC(=O)c1ccc(NC(=O)Nc2ccc3c4c(cccc24)C(=O)N3CC)cc1 was read as FPRL1 ligand 48*, Autofluor Jurkat 3.1*, VLA-4 agonist inconclusive, FPR binder -18, LNCaP diff act 29 and VLA-4 antagonist inconclusive.
Screening Cc1ccc2oc(=O)c3cc(C(=O)N4CCN(c5ncccn5)CC4)sc3c2c1 returned FPRL1 ligand 6, Autofluor Jurkat 1.3, VLA-4 agonist -5, FPR binder 8, LNCaP diff act 5 and VLA-4 antagonist 15.
`CCCN(CCC)CCCNS(=O)(=O)c1ccc2c(c1)oc(=O)n2C` gave FPRL1 ligand -10, Autofluor Jurkat 3.7*, VLA-4 agonist inconclusive, FPR binder -12, LNCaP diff act 9 and VLA-4 antagonist inconclusive.
COc1ccc(OC)c(Nc2cc(-c3ccccc3)nc(N)n2)c1 was read as FPRL1 ligand -3, Autofluor Jurkat 0.99, VLA-4 agonist 1, FPR binder 4, LNCaP diff act 22 and VLA-4 antagonist 16.
For COc1ccccc1-n1c(CNC(=O)c2ccco2)nnc1SCC(=O)Nc1ccc(F)cc1 the results were FPRL1 ligand 3, Autofluor Jurkat 1, VLA-4 agonist -3, FPR binder 47*, LNCaP diff act 5 and VLA-4 antagonist -1.
